The campaign covered roughly 310,000 compounds. About 14,000 (4.5%) showed an effect of 50% or more. The effect is printed as a negative number. The full list was thinned out, with strong results kept by preference.
The compounds below were run against human ether-à-go-go-related gene (hERG) potassium channel (human, UniProt Q12809) (assay: primary screen, population patch clamp on CHO cells stably expressing hERG; higher = less effect of the substance).
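Note: peak tail current of the secondary pulse compared with the same well before compound.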

Chain of human ether-à-go-go-related gene (hERG) potassium channel (Q12809 whole entry, looked up): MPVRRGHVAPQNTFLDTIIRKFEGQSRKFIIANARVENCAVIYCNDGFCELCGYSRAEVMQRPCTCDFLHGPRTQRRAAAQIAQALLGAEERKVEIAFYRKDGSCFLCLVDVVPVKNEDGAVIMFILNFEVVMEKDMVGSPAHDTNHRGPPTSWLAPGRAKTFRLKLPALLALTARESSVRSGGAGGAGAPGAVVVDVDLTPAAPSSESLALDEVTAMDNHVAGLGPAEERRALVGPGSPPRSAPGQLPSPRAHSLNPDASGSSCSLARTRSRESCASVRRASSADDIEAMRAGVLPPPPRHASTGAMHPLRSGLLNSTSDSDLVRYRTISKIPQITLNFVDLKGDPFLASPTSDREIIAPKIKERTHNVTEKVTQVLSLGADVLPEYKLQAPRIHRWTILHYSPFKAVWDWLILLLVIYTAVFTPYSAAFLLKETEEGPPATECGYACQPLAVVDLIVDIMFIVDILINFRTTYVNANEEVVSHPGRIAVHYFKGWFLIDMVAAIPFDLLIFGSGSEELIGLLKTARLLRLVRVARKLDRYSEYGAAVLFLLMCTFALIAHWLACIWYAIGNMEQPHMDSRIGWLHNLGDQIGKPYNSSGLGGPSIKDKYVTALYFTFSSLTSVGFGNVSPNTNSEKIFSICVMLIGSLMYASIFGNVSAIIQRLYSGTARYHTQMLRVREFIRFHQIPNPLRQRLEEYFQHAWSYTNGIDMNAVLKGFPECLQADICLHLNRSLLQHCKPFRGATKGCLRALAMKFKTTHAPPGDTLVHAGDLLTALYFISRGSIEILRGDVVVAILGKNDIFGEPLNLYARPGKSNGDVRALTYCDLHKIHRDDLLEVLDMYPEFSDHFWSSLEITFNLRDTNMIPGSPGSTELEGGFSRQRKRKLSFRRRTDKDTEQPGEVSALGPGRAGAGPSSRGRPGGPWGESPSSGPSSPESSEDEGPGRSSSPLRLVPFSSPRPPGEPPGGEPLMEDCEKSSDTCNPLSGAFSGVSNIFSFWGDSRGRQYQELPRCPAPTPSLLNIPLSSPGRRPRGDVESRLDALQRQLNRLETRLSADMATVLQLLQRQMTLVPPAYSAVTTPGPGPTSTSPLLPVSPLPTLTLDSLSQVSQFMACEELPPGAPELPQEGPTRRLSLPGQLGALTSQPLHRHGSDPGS

Structure (SMILES)	hERG current change (%, negative = inhibition) at 10uM
O=C(CSc1ccccc1)N1CCCC(N2CCN(c3cccc(Cl)c3)CC2)C1 (centres unmarked)	-54.1%
COCCNC(=O)c1csc(Nc2cccc3ccccc23)n1	-35.9%
CC(C)(/C=N/O)/[N+]([O-])=C/c1ccccc1	20.1%
CCC1(c2ccccc2)NC(=O)N(CC(=O)c2ccc3c(c2)OCO3)C1=O (centres unmarked)	-4.15%
C=C(C)COc1ccc(-c2nc(N)ncc2-c2ccc(Br)cc2)c(O)c1	23.6%
CN(CC(=O)Nc1ccc(Cl)c(C(F)(F)F)c1)Cc1cc(=O)n2ccsc2n1	-82.8%
O=C(CCCCn1c(=S)[nH]c2ccsc2c1=O)NCc1ccco1	16.6%
O=C(CN1CCCCCCC1)Nc1ccc(Cl)cc1Cl	35.9%
CC(C)CN(C(=O)CSc1nnnn1C)C1CCS(=O)(=O)C1 (centres unmarked)	26%
COc1c(C)cccc1C(=O)Nc1ccc(CN2CCCCC2)cc1	-30.7%
CCOC(=O)c1cnc2ccc(OCC)cc2c1N1CCN(C)CC1.Cl	-47.8%
COC(=O)CCC(=O)NC(=S)Nc1cc(Cl)ccc1Cl	10.5%
O=C(CN1C(=O)/C(=C/c2cccc(Br)c2)SC1=S)NCCCN1CCOCC1	5.42%
CCOC(=O)c1[nH]c2ccc(OC)cc2c1N=CN(C)C	-7.13%
CN1CCN(CC(=O)Nc2ccc(Cl)cc2C(=O)c2ccccc2)CC1	-77.2%
O=C(NCc1ccco1)c1ccccc1NS(=O)(=O)c1cccs1	3.9%
CCOc1ccc(/C=N/NC(=O)CN2CCCCC2)cc1OCC	11%
COc1cccc(-n2cc(CNCc3cn(C)nc3-c3ccccc3F)cn2)c1	-19.3%
CC(C)Oc1cccc(C(=O)Nc2ccc(N3CCN(S(C)(=O)=O)CC3)cc2)c1	-0.708%
COc1ccc(Cc2noc(CN3CCN(C4CCc5ccccc5C4)CC3)n2)cc1OC (centres unmarked)	-68.8%
COC(=O)c1c(NC(=O)c2cccnc2Cl)sc(C(=O)N(C)C)c1C	-6.44%
Cc1ccnn1-c1ccc(C(=O)N2CCCN(S(=O)(=O)c3ccc(F)cc3)CC2)cc1	-69.7%
CCC1C(=O)NCCN1C(=O)CCc1nnc(CCc2ccc(OC)cc2)o1 (centres unmarked)	21.9%
CN(C)CC/C=C1/c2ccccc2Sc2ccc(Cl)cc21.Cl	-56.8%
CCOC(=O)/C(C#N)=C/C=C1\C=Cc2ccccc2N1CC	7.18%
CN1CCN(CCCNC(=O)c2ccc3c(c2)N(Cc2ccccc2)CCS3)CC1	-23.6%
Cl.N=c1sccn1CC(=O)Nc1ccc2c(c1)CCC2	-14.1%
Cc1cccc(NC(=O)CC2c3ccccc3Oc3ccccc32)c1	18%
O=C(NCc1ccco1)c1cc(-c2cccnc2)nc2ccccc12	-52.6%

— PMC4336329 (PLoS ONE, 2015)
